Consider 40 compounds from PubChem BioAssay (NCI).

About 83,000 compounds went through this panel and 20% of them were active in at least one assay; those are over-represented in the sample as a whole.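 Note: values are percent growth. 100 is the growth of untreated cells, values between 100 and 0 indicate rising inhibition; between -100 and 0 indicates cell death.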 The source made the active and inactive calls. The calls were made as follows: active = growth percent below 10; inactive = the rest.

One assay deals with MALME-3M melanoma. As to the kind of experiment: NCI-60 one-dose screen, 48 h (100 = growth as untreated, 0 = no growth, -100 = all killed). The settings on record: 10 µM unless noted.
Consider `CC(=O)c1cc(O)c2ccccc2c1O`, for which the growth was 95.9% (inactive). As for `CC[C@]12C=CCN3CC[C@@]4(c5cc(NC(=O)CCC(=O)OCc6cn(Cc7ccc(F)cc7)nn6)c(OC)cc5N(C)[C@H]4[C@@](O)(C(=O)OC)[C@@H]1OC(C)=O)[C@@H]32`, the growth is 99.5% (inactive).

For `Cc1nn(-c2ccccc2)c(Oc2ccccn2)c1-c1nc2ccccc2s1`, the growth is 103% (inactive). On the same count and under the same terms, under `O=C(Cn1c2c(c3ccccc31)CCCC2)Nc1ccc(-c2nc3ccccc3s2)cc1` stands 105% (inactive). In the case of `N#Cc1c(N)nnn1Cc1cc(=O)oc2c1ccc1ccccc12`, the growth was 103% (inactive). Still for that read-out and setting: next, `O=C1N[C@@H]2NC(=[N+]3CCOCC3)N[C@@H]2N1`: 92.9% (inactive). On the same count and under the same terms, under `CCN1C(=O)N(CC)C2C1NN=c1s/c(=C\c3ccc(Cl)cc3Cl)c(=O)n12` (configuration not stated) stands 50.4% (inactive). Regarding `CC1=C(Nc2ccc(N3CCN(C)CC3)cc2)C(=O)c2cncnc2C1=O`, the growth is 131% (inactive). As to `O=c1oc2ccccc2cc1C1=NN=C(SCc2ccccc2)SC1`, the growth is 99.3% (inactive). Turning to `O=C(O)CNC1=C(Cl)C(=O)c2ccccc2C1=O`, the growth is 118% (inactive). For `N#CC1=C(c2ccc(Cl)cc2)Nc2c(c(-c3ccc(Cl)cc3)nn2-c2ccccc2)C12C(=O)Nc1ccc(Cl)cc12` (configuration not stated), the growth is 77% (inactive). The same measure, in the same setting: under `C=C(C)[C@@H]1CC[C@]2(C(=O)O)CC[C@]3(C)[C@H](CC[C@@H]4[C@@]5(C)C[C@@H](Cc6cn(CCO[C@@H]7O[C@H](COC(C)=O)[C@H](OC(C)=O)[C@H](OC(C)=O)[C@H]7OC(C)=O)nn6)[C@H](O)C(C)(C)[C@@H]5CC[C@]43C)[C@@H]12` stands 77.7% (inactive); under `Cc1ccc(NC(=S)NNC(=S)NNc2ccccc2)cc1C`, 102% (inactive); under `CCC(C)N(c1ccc(Cl)cc1)c1nc(-c2ccc(Br)cc2)cs1` (configuration not stated), 97.5% (inactive). In the case of `c1ccc(CNc2c3ccccc3nc3ccccc23)cc1`, the growth is 37.4% (inactive). For the compound `C=C(C)[C@@H]1CC[C@]2(C(=O)NCC#CCN3CCN(C)CC3)CC[C@]3(C)[C@H](CC[C@@H]4[C@@](C)(CCC#N)[C@H](C(=C)C)CC[C@]43C)[C@@H]12`, the growth is 56.9% (inactive). `O=C1C(Cl)=C(Nc2ccc(O)cc2)C(=O)N1Cc1ccc(Cl)cc1`: the growth was 76.2% (inactive).

With `O=Cc1ccc([N+](=O)[O-])s1`, the growth is 115% (inactive).

Take `COc1cc(/C=C\c2cc(/C=C\c3ccc(O)c(OC)c3)n(C(=O)COc3ccc(Cl)cc3Cl)n2)ccc1O`: the growth was 12.1% (inactive). In the case of `CC1(c2ccccc2O)NN=C(/N=C/c2cccc([N+](=O)[O-])c2)N1C(Cc1c[nH]c2ccccc12)C(=O)O` (configuration not stated), the growth was 94.1% (inactive).

For the compound `COC(=O)CNC(=O)[C@H](Cc1ccccc1)NCc1ccncc1`, the growth was 95.7% (inactive). As to `O=C(Nc1cccnc1Nc1ccc(F)cc1)c1cn(Cc2cccc(Oc3ccccc3)c2)nn1`, the growth was 60.9% (inactive). Take `COc1ccc(-c2cn(-c3cc(OC)c(OC)c(OC)c3)c(=O)n2C(C)=O)cc1`: the growth was 90.6% (inactive). For `COc1ccc(-c2nnc3n(C)c(=O)c4ccccc4n23)cc1N`, the growth was 51.9% (inactive). On the same count and under the same terms, next, `CCN(CC)c1ccc(/C=C/C(=O)c2ccc(Nc3nc(Nc4ccccc4)nc(Nc4ccccc4)n3)cc2)cc1`: 43.2% (inactive).

For `COP(=O)(OC)C(C)(C)CC(=O)CC(C#N)(C#N)C(C#N)C#N`, the growth was 96.8% (inactive). In the case of `N#CC1CCc2c(c(-c3cn[nH]c3C(F)(F)F)nc3c(F)cc4[nH]ncc4c23)C1` (configuration not stated), the growth was 18.1% (inactive).

Another assay relates to MDA-MB-231 breast. The description is as above. The settings on record: 10 µM unless noted.
Turning to `C=C(C)[C@@H]1CC[C@]2(C(=O)NCCNCCN)CC[C@]3(C)[C@H](CC[C@@H]4[C@@]5(C)C/C(=C/c6ccncc6)C(=O)C(C)(C)[C@@H]5CC[C@]43C)[C@@H]12`, the growth is 96.7% (inactive). As to `CS(=O)(=O)C1=CN(CCO)C(=O)N2CCCN=C12`, the growth was 98.6% (inactive). As for `Cc1ccc(Sc2nnc(/N=C3\C(=O)Nc4ccccc43)s2)cc1`, the growth was 104% (inactive). Still for that read-out and setting: under `CCOc1nc(-c2ccccc2)cc2c(O)c(C(=O)NN)[nH]c(=O)c12` stands 99.3% (inactive). Turning to `O=C1Nc2ccc(Br)cc2/C1=N/c1n[nH]c(=S)s1`, the growth was 105% (inactive). As for `CCCCCCCCCCCCCCCC(N)c1ccccc1` (configuration not stated), the growth was -71.9% (active). On the same count and under the same terms, under `CCc1n(Cc2ccc3ccccc3c2)cc[n+]1Cc1ccc2ccccc2c1` stands -18.9% (active); under `Cc1ccc(-c2nc(N3CCNCC3)c3oc(-c4ccccc4)nc3n2)cc1`, -79.2% (active).

Take `O=C(OCc1ccc2cccc(O)c2n1)N1CCN(C(=O)c2cc3cc(F)ccc3[nH]2)CC1`: the growth is -81.6% (active). As for `CN1CCN(Cc2ccc(NC(=O)c3cncc(C#Cc4cnc(N)c5ccccc45)c3)cc2C(F)(F)F)CC1`, the growth was -86.2% (active). In the case of `CO/N=C(/C)c1ccc(NC(=O)CSc2nnc(-c3ccncc3)n2-c2ccccc2)cc1`, the growth is 42.7% (inactive). Same read-out and setting: next, `CC(=O)OC[C@]12CCC(C)(C)C[C@H]1[C@@]1(O)[C@H](O)C[C@@H]3[C@@]4(C)CCCNC(C)(C)[C@@H]4CC[C@@]3(C)[C@]1(C)CC2`: 103% (inactive).

On to `COc1cc(-n2cc(-c3cc(O)c(C/C=C(\C)CCC=C(C)C)c(O)c3)nn2)cc2c1O[C@]1(C)CC[C@@H](O)C(C)(C)[C@H]1C2`, for which the growth is -30.7% (active).

Turning to `CC(=O)c1cc(O)c2ccccc2c1O`, the growth was 87.2% (inactive). With `CC[C@]12C=CCN3CC[C@@]4(c5cc(NC(=O)CCC(=O)OCc6cn(Cc7ccc(F)cc7)nn6)c(OC)cc5N(C)[C@H]4[C@@](O)(C(=O)OC)[C@@H]1OC(C)=O)[C@@H]32`, the growth was 98.9% (inactive).

`Cc1nn(-c2ccccc2)c(Oc2ccccn2)c1-c1nc2ccccc2s1`: the growth is 124% (inactive). The same measure, in the same setting: under `O=C(Cn1c2c(c3ccccc31)CCCC2)Nc1ccc(-c2nc3ccccc3s2)cc1` stands 96% (inactive). Still for that read-out and setting: next, `N#Cc1c(N)nnn1Cc1cc(=O)oc2c1ccc1ccccc12`: 86.7% (inactive); `O=C1N[C@@H]2NC(=[N+]3CCOCC3)N[C@@H]2N1`: 103% (inactive). Take `CCN1C(=O)N(CC)C2C1NN=c1s/c(=C\c3ccc(Cl)cc3Cl)c(=O)n12` (configuration not stated): the growth is 12.4% (inactive). On the same count and under the same terms, under `CC1=C(Nc2ccc(N3CCN(C)CC3)cc2)C(=O)c2cncnc2C1=O` stands -10.1% (active); under `O=c1oc2ccccc2cc1C1=NN=C(SCc2ccccc2)SC1`, 101% (inactive). As for `O=C(O)CNC1=C(Cl)C(=O)c2ccccc2C1=O`, the growth is 83% (inactive). In the case of `N#CC1=C(c2ccc(Cl)cc2)Nc2c(c(-c3ccc(Cl)cc3)nn2-c2ccccc2)C12C(=O)Nc1ccc(Cl)cc12` (configuration not stated), the growth was 50.1% (inactive).

Consider `C=C(C)[C@@H]1CC[C@]2(C(=O)O)CC[C@]3(C)[C@H](CC[C@@H]4[C@@]5(C)C[C@@H](Cc6cn(CCO[C@@H]7O[C@H](COC(C)=O)[C@H](OC(C)=O)[C@H](OC(C)=O)[C@H]7OC(C)=O)nn6)[C@H](O)C(C)(C)[C@@H]5CC[C@]43C)[C@@H]12`, for which the growth is 48.1% (inactive).

On to `Cc1ccc(NC(=S)NNC(=S)NNc2ccccc2)cc1C`, for which the growth was 104% (inactive). Consider `CCC(C)N(c1ccc(Cl)cc1)c1nc(-c2ccc(Br)cc2)cs1` (configuration not stated), for which the growth was 88.6% (inactive). On to `c1ccc(CNc2c3ccccc3nc3ccccc23)cc1`, for which the growth is 57.9% (inactive).

On to `C=C(C)[C@@H]1CC[C@]2(C(=O)NCC#CCN3CCN(C)CC3)CC[C@]3(C)[C@H](CC[C@@H]4[C@@](C)(CCC#N)[C@H](C(=C)C)CC[C@]43C)[C@@H]12`, for which the growth is 42.1% (inactive). On the same count and under the same terms, next, `O=C1C(Cl)=C(Nc2ccc(O)cc2)C(=O)N1Cc1ccc(Cl)cc1`: 74.1% (inactive); `O=Cc1ccc([N+](=O)[O-])s1`: 85.2% (inactive). The same measure, in the same setting: next, `COc1cc(/C=C\c2cc(/C=C\c3ccc(O)c(OC)c3)n(C(=O)COc3ccc(Cl)cc3Cl)n2)ccc1O`: 10.1% (inactive); `CC1(c2ccccc2O)NN=C(/N=C/c2cccc([N+](=O)[O-])c2)N1C(Cc1c[nH]c2ccccc12)C(=O)O` (configuration not stated): 80.5% (inactive); `COC(=O)CNC(=O)[C@H](Cc1ccccc1)NCc1ccncc1`: 105% (inactive).

`O=C(Nc1cccnc1Nc1ccc(F)cc1)c1cn(Cc2cccc(Oc3ccccc3)c2)nn1`: the growth was 61.1% (inactive). On the same count and under the same terms, next, `COc1ccc(-c2cn(-c3cc(OC)c(OC)c(OC)c3)c(=O)n2C(C)=O)cc1`: 76.7% (inactive). Still for that read-out and setting: under `COc1ccc(-c2nnc3n(C)c(=O)c4ccccc4n23)cc1N` stands 41% (inactive). Still for that read-out and setting: next, `CCN(CC)c1ccc(/C=C/C(=O)c2ccc(Nc3nc(Nc4ccccc4)nc(Nc4ccccc4)n3)cc2)cc1`: 52.8% (inactive). With `COP(=O)(OC)C(C)(C)CC(=O)CC(C#N)(C#N)C(C#N)C#N`, the growth was 100% (inactive). Still for that read-out and setting: under `N#CC1CCc2c(c(-c3cn[nH]c3C(F)(F)F)nc3c(F)cc4[nH]ncc4c23)C1` (configuration not stated) stands 20.3% (inactive).
